Data as given in PMC7862700, “An all-to-all approach to the identification of sequence-specific readers for epigenetic DNA modifications on cytosine”.

What was measured:
Experiment in all cases: DAPPL (digital affinity profiling via proximity ligation, sequencing); 10 mM Tris-HCl pH 7.5, 50 mM NaCl, 1 mM DTT, 4% glycerol, room temperature, 30 min; GST-TFs on glutathione beads, 16-mer random dsDNA library, 0.1% formaldehyde crosslink after washing; high values mean tight binding
[1] = molecular target: T1, FEV (Homo sapiens, UniProt Q99581 1-238); details: protein: recombinant; tags: N-terminal GST; dsDNA, one strand shown
T1 sequence: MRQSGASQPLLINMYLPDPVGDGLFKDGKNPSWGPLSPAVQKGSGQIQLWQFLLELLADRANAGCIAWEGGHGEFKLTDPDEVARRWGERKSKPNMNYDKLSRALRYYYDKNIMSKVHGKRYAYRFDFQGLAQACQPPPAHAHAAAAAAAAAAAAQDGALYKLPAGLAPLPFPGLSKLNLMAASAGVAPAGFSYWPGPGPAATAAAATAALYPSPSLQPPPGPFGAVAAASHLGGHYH
How it was run: (§1)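 Yeast served to express human transcription factors as GST fusions, which were then captured on glutathione beads and labelled with DNA barcodes. Pooled with a tag-only sample, they were incubated with 200 nmole of a 16-mer random double-stranded DNA library for 30 min at room temperature in Tris/NaCl/DTT/glycerol buffer, washed, crosslinked with 0.1% formaldehyde, ligated by proximity, amplified by PCR and sequenced. Dividing each hexamer's read frequency for a factor by its frequency for the tag-only sample gives the binding signal.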

[2] = molecular target: ETV5 (Homo sapiens, UniProt P41161 1-510); details: protein: recombinant; tags: N-terminal GST; dsDNA, one strand shown
How it was run: as §1

[3] = molecular target: HSF1 (Homo sapiens, UniProt Q00613 1-529); details: protein: recombinant; tags: N-terminal GST; chain copies: 3; dsDNA, one strand shown
How it was run: as §1

[4] = molecular target: T2, SPIC (Homo sapiens, UniProt Q8N5J4 1-248); details: protein: recombinant; tags: N-terminal GST; dsDNA, one strand shown
T2 sequence: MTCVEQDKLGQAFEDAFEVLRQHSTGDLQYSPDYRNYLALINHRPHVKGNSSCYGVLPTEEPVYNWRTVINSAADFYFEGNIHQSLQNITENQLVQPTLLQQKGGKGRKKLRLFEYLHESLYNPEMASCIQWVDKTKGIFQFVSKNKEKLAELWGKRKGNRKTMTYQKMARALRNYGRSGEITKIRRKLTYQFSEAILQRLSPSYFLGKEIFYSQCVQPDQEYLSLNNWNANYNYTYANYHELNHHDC
How it was run: as §1

[5] = molecular target: ELF4 (Homo sapiens, UniProt Q99607 1-663); details: protein: recombinant; tags: N-terminal GST; dsDNA, one strand shown
How it was run: as §1

[6] = molecular target: T3, ELK4 (Homo sapiens, UniProt P28324-2 1-405); details: protein: recombinant; tags: N-terminal GST; dsDNA, one strand shown
T3 sequence: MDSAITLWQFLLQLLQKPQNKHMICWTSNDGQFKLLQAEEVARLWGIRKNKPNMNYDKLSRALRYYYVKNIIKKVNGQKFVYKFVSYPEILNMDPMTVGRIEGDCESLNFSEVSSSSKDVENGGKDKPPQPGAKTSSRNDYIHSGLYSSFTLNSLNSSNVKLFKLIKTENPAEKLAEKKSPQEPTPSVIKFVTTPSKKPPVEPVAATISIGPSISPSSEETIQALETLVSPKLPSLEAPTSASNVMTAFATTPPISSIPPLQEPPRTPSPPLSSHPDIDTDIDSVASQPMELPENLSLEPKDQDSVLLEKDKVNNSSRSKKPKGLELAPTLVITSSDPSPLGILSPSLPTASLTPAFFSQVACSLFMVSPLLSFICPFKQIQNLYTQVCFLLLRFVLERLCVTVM
How it was run: as §1

[7] = molecular target: T4, ETV2 (Homo sapiens, UniProt O00321 1-342); details: protein: recombinant; tags: N-terminal GST; dsDNA, one strand shown
T4 sequence: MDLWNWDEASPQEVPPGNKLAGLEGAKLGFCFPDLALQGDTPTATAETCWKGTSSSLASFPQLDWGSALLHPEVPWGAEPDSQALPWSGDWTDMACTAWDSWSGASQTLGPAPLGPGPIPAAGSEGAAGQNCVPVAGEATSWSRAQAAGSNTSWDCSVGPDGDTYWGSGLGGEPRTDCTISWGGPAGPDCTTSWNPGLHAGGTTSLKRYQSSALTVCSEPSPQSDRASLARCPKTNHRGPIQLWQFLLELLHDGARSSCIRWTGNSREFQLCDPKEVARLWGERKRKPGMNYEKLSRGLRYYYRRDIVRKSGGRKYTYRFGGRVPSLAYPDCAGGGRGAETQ
How it was run: as §1

[8] = molecular target: ETV1 (Homo sapiens, UniProt P50549 1-477); details: protein: recombinant; tags: N-terminal GST; dsDNA, one strand shown
How it was run: as §1

[9] = molecular target: T5, ERF (Homo sapiens, UniProt P50548 1-548); details: protein: recombinant; tags: N-terminal GST; dsDNA, one strand shown
T5 sequence: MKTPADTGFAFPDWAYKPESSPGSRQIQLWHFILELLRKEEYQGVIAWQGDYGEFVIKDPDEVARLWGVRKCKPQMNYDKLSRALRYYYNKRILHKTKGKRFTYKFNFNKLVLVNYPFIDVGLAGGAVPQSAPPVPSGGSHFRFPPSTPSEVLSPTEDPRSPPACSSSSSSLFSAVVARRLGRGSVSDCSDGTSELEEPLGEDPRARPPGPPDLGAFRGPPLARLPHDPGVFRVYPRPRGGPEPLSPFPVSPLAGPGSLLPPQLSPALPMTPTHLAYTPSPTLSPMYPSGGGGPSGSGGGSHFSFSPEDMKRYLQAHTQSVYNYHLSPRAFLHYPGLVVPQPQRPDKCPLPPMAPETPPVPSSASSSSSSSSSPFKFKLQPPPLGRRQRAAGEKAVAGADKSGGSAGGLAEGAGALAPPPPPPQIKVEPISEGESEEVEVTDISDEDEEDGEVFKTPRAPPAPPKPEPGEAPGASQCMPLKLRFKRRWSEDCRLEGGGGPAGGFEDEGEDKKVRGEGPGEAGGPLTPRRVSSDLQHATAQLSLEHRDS
How it was run: as §1

[10] = molecular target: T6, ETV3L (Homo sapiens, UniProt Q6ZN32 1-361); details: protein: recombinant; tags: N-terminal GST; dsDNA, one strand shown
T6 sequence: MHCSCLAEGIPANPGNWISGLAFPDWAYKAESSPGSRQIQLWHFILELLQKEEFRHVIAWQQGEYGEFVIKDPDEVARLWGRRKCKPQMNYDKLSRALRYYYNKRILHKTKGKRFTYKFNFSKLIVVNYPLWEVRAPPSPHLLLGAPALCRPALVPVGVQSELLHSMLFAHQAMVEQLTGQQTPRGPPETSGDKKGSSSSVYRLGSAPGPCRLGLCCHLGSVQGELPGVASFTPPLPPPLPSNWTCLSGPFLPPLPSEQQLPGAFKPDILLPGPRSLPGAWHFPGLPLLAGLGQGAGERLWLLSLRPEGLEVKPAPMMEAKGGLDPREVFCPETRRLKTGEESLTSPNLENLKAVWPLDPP
How it was run: as §1

[11] = molecular target: T7, ETS2 (Homo sapiens, UniProt P15036 1-469); details: protein: recombinant; tags: N-terminal GST; dsDNA, one strand shown
T7 sequence: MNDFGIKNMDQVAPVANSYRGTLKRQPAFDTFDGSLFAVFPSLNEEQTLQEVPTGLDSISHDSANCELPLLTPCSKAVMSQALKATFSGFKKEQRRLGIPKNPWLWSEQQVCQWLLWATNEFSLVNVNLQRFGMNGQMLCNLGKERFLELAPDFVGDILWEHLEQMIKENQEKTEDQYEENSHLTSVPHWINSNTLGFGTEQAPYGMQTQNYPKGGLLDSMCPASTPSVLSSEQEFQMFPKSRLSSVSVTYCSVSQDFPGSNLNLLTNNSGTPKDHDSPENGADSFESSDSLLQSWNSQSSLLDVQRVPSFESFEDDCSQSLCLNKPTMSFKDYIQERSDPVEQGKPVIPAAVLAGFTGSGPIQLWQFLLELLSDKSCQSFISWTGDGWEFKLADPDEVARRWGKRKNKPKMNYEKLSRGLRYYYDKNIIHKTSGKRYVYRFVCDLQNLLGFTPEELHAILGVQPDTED
How it was run: as §1

[12] = molecular target: T8, SPDEF (Homo sapiens, UniProt O95238 1-335); details: protein: recombinant; tags: N-terminal GST; dsDNA, one strand shown
T8 sequence: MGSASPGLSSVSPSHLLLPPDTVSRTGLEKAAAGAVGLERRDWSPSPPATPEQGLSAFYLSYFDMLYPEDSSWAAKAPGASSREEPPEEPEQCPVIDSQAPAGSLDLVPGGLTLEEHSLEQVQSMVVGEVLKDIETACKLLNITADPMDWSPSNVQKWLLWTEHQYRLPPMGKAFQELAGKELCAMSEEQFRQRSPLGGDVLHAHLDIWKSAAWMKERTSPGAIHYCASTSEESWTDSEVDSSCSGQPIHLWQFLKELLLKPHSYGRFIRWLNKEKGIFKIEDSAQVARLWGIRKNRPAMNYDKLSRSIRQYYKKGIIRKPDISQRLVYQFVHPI
How it was run: as §1

[13] = molecular target: T9, ETV7 (Homo sapiens, UniProt Q9Y603 1-341); details: protein: recombinant; tags: N-terminal GST; dsDNA, one strand shown
T9 sequence: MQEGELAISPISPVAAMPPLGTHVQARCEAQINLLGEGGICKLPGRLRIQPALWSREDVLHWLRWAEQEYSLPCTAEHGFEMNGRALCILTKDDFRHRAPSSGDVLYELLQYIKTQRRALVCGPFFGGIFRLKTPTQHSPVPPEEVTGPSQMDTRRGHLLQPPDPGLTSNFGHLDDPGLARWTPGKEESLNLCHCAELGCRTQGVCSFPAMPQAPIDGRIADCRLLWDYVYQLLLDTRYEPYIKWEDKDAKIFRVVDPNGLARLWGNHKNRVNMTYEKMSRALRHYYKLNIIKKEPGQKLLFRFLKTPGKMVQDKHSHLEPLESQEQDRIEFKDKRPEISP
How it was run: as §1

[14] = molecular target: T10, ELF5 (Homo sapiens, UniProt Q9UKW6-2 1-255); details: protein: recombinant; tags: N-terminal GST; dsDNA, one strand shown
T10 sequence: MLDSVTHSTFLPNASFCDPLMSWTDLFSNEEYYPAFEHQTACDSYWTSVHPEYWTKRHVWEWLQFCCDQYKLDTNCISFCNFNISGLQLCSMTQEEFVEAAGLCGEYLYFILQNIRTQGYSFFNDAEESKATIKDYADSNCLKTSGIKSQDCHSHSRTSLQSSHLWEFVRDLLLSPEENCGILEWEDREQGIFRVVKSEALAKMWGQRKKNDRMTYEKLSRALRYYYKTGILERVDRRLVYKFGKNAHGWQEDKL
How it was run: as §1

[15] = molecular target: T11, ETV3 (Homo sapiens, UniProt P41162-2 1-143); details: protein: recombinant; tags: N-terminal GST; dsDNA, one strand shown
T11 sequence: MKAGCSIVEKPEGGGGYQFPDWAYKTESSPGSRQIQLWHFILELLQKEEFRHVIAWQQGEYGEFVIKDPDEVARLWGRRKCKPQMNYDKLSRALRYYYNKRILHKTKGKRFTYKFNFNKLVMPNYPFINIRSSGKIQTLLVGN
How it was run: as §1

[16] = molecular target: ETV6 (Homo sapiens, UniProt P41212 1-452); details: protein: recombinant; tags: N-terminal GST; dsDNA, one strand shown
How it was run: as §1

[17] = molecular target: CRX (Homo sapiens, UniProt O43186 1-299); details: protein: recombinant; tags: N-terminal GST; dsDNA, one strand shown
How it was run: as §1

ELF4, sequence (Q99607 whole entry): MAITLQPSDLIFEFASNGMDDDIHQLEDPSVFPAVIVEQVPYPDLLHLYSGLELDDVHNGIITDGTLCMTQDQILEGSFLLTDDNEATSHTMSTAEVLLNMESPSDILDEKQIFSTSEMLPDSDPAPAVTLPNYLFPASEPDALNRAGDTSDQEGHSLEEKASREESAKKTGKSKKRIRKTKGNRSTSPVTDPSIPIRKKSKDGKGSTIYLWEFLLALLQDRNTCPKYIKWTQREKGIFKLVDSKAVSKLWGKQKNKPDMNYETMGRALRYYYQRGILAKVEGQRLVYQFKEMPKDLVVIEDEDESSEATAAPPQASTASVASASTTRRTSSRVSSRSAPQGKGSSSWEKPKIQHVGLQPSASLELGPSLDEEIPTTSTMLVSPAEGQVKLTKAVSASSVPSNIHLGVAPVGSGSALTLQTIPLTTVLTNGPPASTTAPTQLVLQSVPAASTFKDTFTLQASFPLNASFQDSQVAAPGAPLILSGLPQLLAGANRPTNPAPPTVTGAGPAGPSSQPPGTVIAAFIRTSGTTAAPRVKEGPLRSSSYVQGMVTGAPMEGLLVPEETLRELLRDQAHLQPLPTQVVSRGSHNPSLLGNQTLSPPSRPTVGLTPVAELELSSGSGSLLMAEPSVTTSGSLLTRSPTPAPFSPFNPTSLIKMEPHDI
ETV1, sequence (P50549 whole entry): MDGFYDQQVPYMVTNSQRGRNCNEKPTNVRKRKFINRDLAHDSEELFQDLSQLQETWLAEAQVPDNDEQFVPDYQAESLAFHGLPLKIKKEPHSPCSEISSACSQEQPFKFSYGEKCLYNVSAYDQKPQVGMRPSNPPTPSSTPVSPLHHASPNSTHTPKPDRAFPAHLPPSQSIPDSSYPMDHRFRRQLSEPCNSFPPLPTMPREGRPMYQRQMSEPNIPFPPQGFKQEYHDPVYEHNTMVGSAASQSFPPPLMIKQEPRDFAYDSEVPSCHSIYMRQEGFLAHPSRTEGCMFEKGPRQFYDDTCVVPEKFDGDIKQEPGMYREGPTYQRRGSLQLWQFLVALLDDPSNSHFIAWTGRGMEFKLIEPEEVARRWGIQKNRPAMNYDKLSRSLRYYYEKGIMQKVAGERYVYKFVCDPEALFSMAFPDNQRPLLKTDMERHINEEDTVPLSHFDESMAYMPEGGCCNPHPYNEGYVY
ETV6, sequence (P41212 whole entry): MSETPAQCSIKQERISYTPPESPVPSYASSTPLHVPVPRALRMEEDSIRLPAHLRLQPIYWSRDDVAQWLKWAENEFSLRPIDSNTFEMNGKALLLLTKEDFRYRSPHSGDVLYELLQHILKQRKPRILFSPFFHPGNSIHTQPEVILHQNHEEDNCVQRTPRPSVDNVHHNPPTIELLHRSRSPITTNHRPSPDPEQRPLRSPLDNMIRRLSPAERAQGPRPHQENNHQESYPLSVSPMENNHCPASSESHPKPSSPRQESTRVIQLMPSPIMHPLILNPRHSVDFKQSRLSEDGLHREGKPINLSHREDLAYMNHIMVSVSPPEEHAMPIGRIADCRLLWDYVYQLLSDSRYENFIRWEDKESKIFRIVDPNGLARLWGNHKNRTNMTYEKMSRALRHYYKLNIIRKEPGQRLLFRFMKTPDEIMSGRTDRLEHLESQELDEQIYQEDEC
ETV5, sequence (P41161 whole entry): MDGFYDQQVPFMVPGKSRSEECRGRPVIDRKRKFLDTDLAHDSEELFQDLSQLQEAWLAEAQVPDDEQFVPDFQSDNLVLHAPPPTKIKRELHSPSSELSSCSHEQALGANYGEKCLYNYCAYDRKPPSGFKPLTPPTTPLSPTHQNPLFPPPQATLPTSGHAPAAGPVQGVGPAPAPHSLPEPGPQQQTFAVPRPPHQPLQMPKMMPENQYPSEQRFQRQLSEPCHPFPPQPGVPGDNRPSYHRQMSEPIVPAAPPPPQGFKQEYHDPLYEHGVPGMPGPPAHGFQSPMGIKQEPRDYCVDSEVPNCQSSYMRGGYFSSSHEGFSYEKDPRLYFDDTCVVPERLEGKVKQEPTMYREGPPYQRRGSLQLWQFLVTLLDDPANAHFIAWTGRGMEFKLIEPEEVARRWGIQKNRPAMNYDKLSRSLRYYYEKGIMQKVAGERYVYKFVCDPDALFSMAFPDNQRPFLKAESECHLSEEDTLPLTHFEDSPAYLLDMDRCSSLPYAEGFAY
HSF1, sequence (Q00613 whole entry): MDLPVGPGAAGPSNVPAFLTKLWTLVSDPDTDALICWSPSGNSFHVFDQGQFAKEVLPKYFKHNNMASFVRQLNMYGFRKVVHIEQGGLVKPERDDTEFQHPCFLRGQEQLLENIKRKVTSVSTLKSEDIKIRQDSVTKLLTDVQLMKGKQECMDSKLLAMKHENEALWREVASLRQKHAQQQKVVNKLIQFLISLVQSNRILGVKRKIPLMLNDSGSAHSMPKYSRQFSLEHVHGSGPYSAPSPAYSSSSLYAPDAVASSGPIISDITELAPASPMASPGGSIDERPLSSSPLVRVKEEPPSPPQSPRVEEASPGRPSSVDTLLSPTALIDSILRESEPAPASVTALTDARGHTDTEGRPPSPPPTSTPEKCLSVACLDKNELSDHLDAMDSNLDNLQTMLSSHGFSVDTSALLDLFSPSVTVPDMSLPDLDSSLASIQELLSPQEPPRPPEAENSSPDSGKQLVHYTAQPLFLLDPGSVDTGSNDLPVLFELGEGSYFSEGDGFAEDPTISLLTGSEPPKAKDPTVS
CRX, sequence (O43186 whole entry): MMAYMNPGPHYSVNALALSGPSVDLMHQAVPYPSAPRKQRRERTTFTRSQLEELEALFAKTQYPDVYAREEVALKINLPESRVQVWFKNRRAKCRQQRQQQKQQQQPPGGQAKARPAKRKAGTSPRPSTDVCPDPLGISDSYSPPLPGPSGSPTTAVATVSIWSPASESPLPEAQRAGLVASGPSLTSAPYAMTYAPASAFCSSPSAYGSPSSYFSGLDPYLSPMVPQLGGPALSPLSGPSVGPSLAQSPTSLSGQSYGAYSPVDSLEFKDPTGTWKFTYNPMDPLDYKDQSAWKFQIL

Row | Sequence | binding signal [1] | binding signal [2] | binding signal [3] | binding signal [4] | binding signal [5] | binding signal [6] | binding signal [7] | binding signal [8] | binding signal [9] | binding signal [10] | binding signal [11] | binding signal [12] | binding signal [13] | binding signal [14] | binding signal [15] | binding signal [16] | binding signal [17]
1 | CTGGAC | 1.1 fold enrichment (6-mer frequency, TF over GST control) | 1.18 fold enrichment (6-mer frequency, TF over GST control) | 1.23 fold enrichment (6-mer frequency, TF over GST control) | 1.1 fold enrichment (6-mer frequency, TF over GST control) | 1.19 fold enrichment (6-mer frequency, TF over GST control) | 1.11 fold enrichment (6-mer frequency, TF over GST control) | 1.2 fold enrichment (6-mer frequency, TF over GST control) | 1.09 fold enrichment (6-mer frequency, TF over GST control) | 1.03 fold enrichment (6-mer frequency, TF over GST control) | 1.22 fold enrichment (6-mer frequency, TF over GST control) | 1.07 fold enrichment (6-mer frequency, TF over GST control) | 1.12 fold enrichment (6-mer frequency, TF over GST control) | 1.09 fold enrichment (6-mer frequency, TF over GST control) | 1.16 fold enrichment (6-mer frequency, TF over GST control) | 1.06 fold enrichment (6-mer frequency, TF over GST control) | 1.09 fold enrichment (6-mer frequency, TF over GST control) | 
2 | GGCTAG | 1.08 fold enrichment (6-mer frequency, TF over GST control) | 1.06 fold enrichment (6-mer frequency, TF over GST control) | 1.18 fold enrichment (6-mer frequency, TF over GST control) | 1.2 fold enrichment (6-mer frequency, TF over GST control) | 1.1 fold enrichment (6-mer frequency, TF over GST control) | 1.22 fold enrichment (6-mer frequency, TF over GST control) | 1.15 fold enrichment (6-mer frequency, TF over GST control) | 1.03 fold enrichment (6-mer frequency, TF over GST control) | 1.17 fold enrichment (6-mer frequency, TF over GST control) | 1.06 fold enrichment (6-mer frequency, TF over GST control) | 1.14 fold enrichment (6-mer frequency, TF over GST control) | 1.14 fold enrichment (6-mer frequency, TF over GST control) | 1.2 fold enrichment (6-mer frequency, TF over GST control) |  | 1.13 fold enrichment (6-mer frequency, TF over GST control) | 1.18 fold enrichment (6-mer frequency, TF over GST control) | 1.05 fold enrichment (6-mer frequency, TF over GST control)
